In PubChem BioAssay (NCATS):
Results filed as inconclusive are left out. A call without a number means that no potency is given here. A number with no mark means an inactive call. Active and inactive are the calls of the source. Calls follow the shape of the dose curve; as a rule, active = well fitted inhibition curve with a large enough effect; inconclusive = small, poorly fitted or top-dose-only effect; inactive = no such curve, though single readings can be large or run the other way.

Experiments:
[1] = test system: Zika virus NS2B-NS3 protease (unlinked complex); assay: Primary screen GU Rhodamine qHTS for Zika virus inhibitors: Unlinked NS2B-NS3 protease assay (AID 1347159); also: nearly all actives have a fitted effect of over 60% in size; also: potency is read from the fitted curve at half-maximal effect
Method in brief: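 Enzyme 25 nM in Tris-HCl pH 8.0 + 0.01% Tween 20; compounds up to 114 microM, 15 min RT dark; + Rhod110 substrate 1.5 microM; read t0 and 15 min; delta fluorescence → % inhibition → 4-parameter Hill fit.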

[2] = test system: Zika virus NS2B-NS3 protease (linked construct); assay: Primary screen NINDS Rhodamine qHTS for Zika virus inhibitors (AID 1347160); also: nearly all actives have a fitted effect of over 55% in size
Method in brief: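 Enzyme (25 nM, linked NS2B-NS3) was preincubated 15 min with compound in 10 mM Tris-HCl pH 8.0, 0.01% Tween 20. Rhodamine110 substrate (1.5 microM) was then added and fluorescence read at start and after 15 min.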

Row | Compound | Potency [1] | Potency [2] | activity change, negative = inhibition [1] | outcome [2]
1 | C/C=C(/COC(=O)/C(C)=C/C)C(=O)OC(CC)c1ccc(OC)c(OC)c1 (centres undefined) | inactive | inactive | – | –
2 | C=C1C[C@]23C[C@H]1CC[C@H]2[C@@]12CC[C@H](O)[C@@](C)(C(=O)O1)[C@H]2[C@@H]3C(=O)O | inactive | inactive | – | –
3 | CC1(C)CC[C@]2(C(=O)O[C@@H]3O[C@H](CO[C@@H]4O[C@H](CO)[C@@H](O)[C@H](O)[C@H]4O[C@@H]4O[C@H](CO)[C@@H](O)[C@H](O)[C@H]4O)[C@@H](O)[C@H](O[C@@H]4O[C@H](CO)[C@@H](O)[C@H](O)[C@H]4O)[C@H]3O)CC[C@]3(C)C(=CCC4[C@@]5(C)CC[C@@H](O)[C@@](C)(C(=O)O[C@@H]6O[C@H](CO)[C@@H](O)[C@H](O)[C@H]6O)C5CC[C@]43C)[C@@H]2C1 (some centres undefined) | – | – | 14.6% [at 19.1 µM] | inactive [at 10.7 µM]
4 | COc1cc(OC)c(/C=C/S(=O)(=O)Cc2ccc(OC)c(NCC(=O)O)c2)c(OC)c1 | inactive | inactive | – | –
5 | NC(=O)C(CCC(F)(F)F)N(Cc1ccc(-c2ncon2)cc1F)S(=O)(=O)c1ccc(Cl)cc1 (centres undefined) | inactive | inactive | – | –
6 | OC[C@H]1O[C@@H](OCCc2ccccc2)[C@H](O[C@@H]2OC[C@](O)(CO)[C@H]2O)[C@@H](O)[C@@H]1O | inactive | inactive | – | –
7 | OC[C@H]1O[C@@H](O[C@H]2[C@H](OCc3ccccc3)O[C@H](CO[C@@H]3OC[C@@H](O)[C@H](O)[C@H]3O)[C@@H](O)[C@@H]2O)[C@H](O)[C@@H](O)[C@@H]1O | inactive | inactive | – | –
8 | CC1(C)CCCC2(C)C1C(O)C=C(CO)C2(O)CO (centres undefined) | inactive | inactive | – | –
9 | CC(C)c1cc(C(=O)N2CC[C@H](NC(=O)C3CC3)C2)n[nH]1 | inactive | inactive | – | –
10 | C=C[C@H]1[C@H](O[C@@H]2O[C@H](CO)[C@@H](O)[C@H](O)[C@H]2O)OC=C(C(=O)OC)[C@H]1C[C@@H]1c2cc(O)c(O)cc2CCN1C(C)=O | inactive | inactive | – | –
11 | N#Cc1ccc(C(=O)N2CCC3(CC2)N=C(N)c2c(F)ccc(F)c2N3)cn1 | inactive | inactive | – | –
12 | Cc1nc(C)c(-c2ccc(C3CCC(CC(=O)O)CC3)cc2)nc1C(N)=O (centres undefined) | inactive | inactive | – | –
13 | C[C@H](NC(c1cccc2[nH]c(=O)c(=O)[nH]c12)P(=O)(O)O)c1ccc(Br)cc1 (some centres undefined) | inactive | inactive | – | –
14 | O=C(O)C(O[C@@H]1O[C@H](CO[C@@H]2O[C@H](CO)[C@@H](O)[C@H](O)[C@H]2O)[C@@H](O)[C@H](O)[C@H]1O)c1ccccc1 (some centres undefined) | inactive | inactive | – | –
15 | COC(=O)C12CCC(C)C(C)C1C1=CCC3C4(C)CCC(OC(C)=O)C(C)(C)C4CCC3(C)C1(C)CC2 (centres undefined) | inactive | inactive | – | –
16 | COc1cc(N)c(Cl)cc1C(=O)NC[C@@H]1CCN2CCC[C@@H]12 | inactive | inactive | – | –
17 | Cc1[nH]c2ccccc2c1CCNC(=O)c1ccccc1F | inactive | inactive | – | –
18 | CN[C@H](CC(C)C)C(=O)N[C@H]1C(=O)N[C@@H](CC(N)=O)C(=O)N[C@H]2C(=O)N[C@H]3C(=O)N[C@H](C(=O)N[C@H](C(=O)O)c4cc(O)cc(O)c4-c4cc3ccc4O)[C@H](O[C@H]3C[C@](C)(N)[C@@H](O)[C@H](C)O3)c3ccc(c(Cl)c3)Oc3cc2cc(c3O[C@@H]2O[C@H](CO)[C@@H](O)[C@H](O)[C@H]2O[C@H]2C[C@](C)(NCc3ccc(-c4ccc(Cl)cc4)cc3)[C@@H](O)[C@H](C)O2)Oc2ccc(cc2Cl)[C@H]1O | inactive | inactive | – | –
19 | CC1=C2C(O)C(=O)OC(c3ccoc3)C2(C)CCC1O (centres undefined) | inactive | inactive | – | –
20 | COC(=O)C[C@H]1C(C)(C)[C@H](OC(C)=O)C2CC3=C4CC(=O)O[C@@H](c5ccoc5)[C@]4(C)CCC3[C@@]1(C)C2=O (some centres undefined) | inactive | inactive | – | –
21 | Cc1cccc(S(=O)(=O)N2CCC[C@@H]2CCN2CCC(C)CC2)c1 | inactive | inactive | – | –
22 | CN(C)C/C=C/C(=O)Nc1cccc(C(=O)Nc2ccc(Nc3nccc(-c4cccnc4)n3)cc2)c1 | 79.4 µM (active) | inactive | – | –
23 | C=CC1(C)CC(OC(=O)/C(C)=C\COC(C)=O)C(C(=C)C(=O)O)C(O)C1C(=C)CO (centres undefined) | inactive | inactive | – | –
24 | O=C(O[C@H]1[C@@H]2C[C@@H]3OC[C@](O)([C@@H]1Cl)[C@H]2C(O[C@@H]1O[C@H](CO)[C@@H](O)[C@H](O)[C@H]1O)O3)c1ccc(O)c(O)c1 (some centres undefined) | inactive | inactive | – | –
25 | CC(C)S(=O)(=O)NC[C@H](C)c1ccc(NC(=O)c2cc(F)cc(F)c2)cc1 | inactive | inactive | – | –
26 | CC(C)C(C#N)O[C@@H]1O[C@H](CO[C@@H]2O[C@@H](C)[C@H](O)[C@@H](O)[C@H]2O)[C@@H](O)[C@H](O)[C@H]1O (some centres undefined) | inactive | inactive | – | –
27 | CNS(=O)(=O)c1ccccc1Nc1nc(Nc2ccc(N3CCN(C)CC3)cc2OC)ncc1Cl | inactive | inactive | – | –
